Results filed as inconclusive are left out. The source made the active and inactive calls. Calls follow the shape of the dose curve; as a rule, active = well fitted curve in the direction sought with a large enough effect; inconclusive = small, poorly fitted or top-dose-only effect, or another doubt; inactive = no such curve, though single readings can be large; an effect the other way counts as inactive or inconclusive.
Columns and labels:
[1] = Quantitative High-Throughput drug screen in 47 multiple myeloma cell lines against the NCATS MIPE library collection: KMS21BM_JCRB cell viability assay (AID 1918974); settings: ATP luminescence, 48 h; viability: at 45.8 µM unless noted
Summary of the method: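 Viability readout: CellTiter-Glo luminescence following 5 min room-temperature incubation with reagent. Prior exposure: 48 h, 37C, humidified 5% CO2, 500 cells per well.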

[2] = Quantitative High-Throughput drug screen in 47 multiple myeloma cell lines against the NCATS MIPE library collection: KMS26_JCRB cell viability assay (AID 1918975); also: nearly all actives have a fitted effect of over 45% in size
Summary of the method: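 Inhibition of cell viability is measured here. Each line was plated at 500 cells per well, treated with MIPE 4.0 drugs, kept 48 hours at 37C, then assayed for ATP content by CellTiter-Glo luminescence.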

[3] = Quantitative High-Throughput drug screen in 47 multiple myeloma cell lines against the NCATS MIPE library collection: MOLP8_DSMZ cell viability assay (AID 1918977); also: nearly all actives have a fitted effect of over 45% in size
Summary of the method: (§1)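 qHTS format: cells plated (500/well), pin-dosed with MIPE 4.0 compounds, kept 48 h at 37 °C. Readout was CellTiter-Glo luminescence, median RLU.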

[4] = Quantitative High-Throughput drug screen in 47 multiple myeloma cell lines against the NCATS MIPE library collection: NCIH929_DSMZ cell viability assay (AID 1918978); also: nearly all actives have a fitted effect of over 35% in size
Summary of the method: as §1

[5] = Quantitative High-Throughput drug screen in 47 multiple myeloma cell lines against the NCATS MIPE library collection: OCIMY1_PLB cell viability assay (AID 1918979); also: nearly all actives have a fitted effect of over 35% in size;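 as to viability: series mostly up to about 46 µM; 100% = DMSO-only wells and 0% = cell-free media-only wells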
Summary of the method: as §1

[6] = Quantitative High-Throughput drug screen in 47 multiple myeloma cell lines against the NCATS MIPE library collection: MM1S_ATCC cell viability assay (AID 1918980); also: nearly all actives have a fitted effect of over 45% in size
Summary of the method: as §1

[7] = Quantitative High-Throughput drug screen in 47 multiple myeloma cell lines against the NCATS MIPE library collection: L363_DSMZ cell viability assay (AID 1918984); also: nearly all actives have a fitted effect of over 40% in size
Summary of the method: as §1

[8] = Quantitative High-Throughput drug screen in 47 multiple myeloma cell lines against the NCATS MIPE library collection: XG6_PLB cell viability assay (AID 1919865); also: nearly all actives have a fitted effect of over 40% in size
Summary of the method: as §1

[9] = Quantitative High-Throughput drug screen in 47 multiple myeloma cell lines against the NCATS MIPE library collection: XG1_PLB cell viability assay (AID 1919866); also: nearly all actives have a fitted effect of over 35% in size
Summary of the method: as §1

[10] = Quantitative High-Throughput drug screen in 47 multiple myeloma cell lines against the NCATS MIPE library collection: VP6_DJ cell viability assay (AID 1919867); also: nearly all actives have a fitted effect of over 40% in size
Summary of the method: as §1

[11] = Quantitative High-Throughput drug screen in 47 multiple myeloma cell lines against the NCATS MIPE library collection: MMM1_PLB cell viability assay (AID 1918976); also: nearly all actives have a fitted effect of over 35% in size
Summary of the method: as §1

[12] = Quantitative High-Throughput drug screen in 47 multiple myeloma cell lines against the NCATS MIPE library collection: MM1R_ATCC cell viability assay (AID 1918981); also: nearly all actives have a fitted effect of over 35% in size
Summary of the method: as §1

[13] = Quantitative High-Throughput drug screen in 47 multiple myeloma cell lines against the NCATS MIPE library collection: LP1_DSMZ cell viability assay (AID 1918982); also: nearly all actives have a fitted effect of over 35% in size
Summary of the method: as §1

[14] = Quantitative High-Throughput drug screen in 47 multiple myeloma cell lines against the NCATS MIPE library collection: KMS28PE_JCRB cell viability assay (AID 1918983); also: nearly all actives have a fitted effect of over 35% in size
Summary of the method: as §1

[15] = Quantitative High-Throughput drug screen in 47 multiple myeloma cell lines against the NCATS MIPE library collection: KMS34_JCRB cell viability assay (AID 1918985); also: nearly all actives have a fitted effect of over 40% in size
Summary of the method: as §1

[16] = Quantitative High-Throughput drug screen in 47 multiple myeloma cell lines against the NCATS MIPE library collection: OCIMY7_PLB cell viability assay (AID 1918987); also: nearly all actives have a fitted effect of over 65% in size
Summary of the method: as §1

[17] = Quantitative High-Throughput drug screen in 47 multiple myeloma cell lines against the NCATS MIPE library collection: OCIMY5_PLB cell viability assay (AID 1918988); also: nearly all actives have a fitted effect of over 65% in size
Summary of the method: as §1

[18] = Quantitative High-Throughput drug screen in 47 multiple myeloma cell lines against the NCATS MIPE library collection: OPM1_PLB cell viability assay (AID 1918989); also: nearly all actives have a fitted effect of over 40% in size
Summary of the method: as §1

[19] = Quantitative High-Throughput drug screen in 47 multiple myeloma cell lines against the NCATS MIPE library collection: SKMM1_PLB cell viability assay (AID 1919863); settings: SKMM1 myeloma viability, CellTiter-Glo ATP, 48 h; viability: stronger effect = lower value; also: nearly all actives have a fitted effect of over 35% in size; as to viability: series mostly up to about 46 µM
Summary of the method: as §1

[20] = Quantitative High-Throughput drug screen in 47 multiple myeloma cell lines against the NCATS MIPE library collection: U266_ATCC cell viability assay (AID 1919864); also: nearly all actives have a fitted effect of over 35% in size
Summary of the method: as §1
Potency is read from the fitted curve at half-maximal effect.

CN(C1CCc2c(c3ccccc3n2CC(=O)O)C1)S(=O)(=O)c1ccc(F)cc1 (configuration not stated)
active: Potency [1] 0.418 µM | Potency [6] 1.48 µM | Potency [7] 1.48 µM | Potency [8] 1.87 µM | Potency [9] 3.72 µM | Potency [10] 0.0743 µM
inactive: Potency [2] | Potency [3] | Potency [4] | Potency [5]

COc1cccc2nc(-c3cccs3)nc(NN3C(=O)C=C(C)C3=O)c12
active: Potency [1] 0.235 µM | Potency [2] 2.96 µM | Potency [11] 5.9 µM | Potency [4] 0.235 µM | Potency [5] 0.187 µM | Potency [6] 0.418 µM | Potency [12] 0.187 µM | Potency [13] 0.187 µM | Potency [14] 2.64 µM | Potency [15] 0.0296 µM | Potency [16] 0.0264 µM | Potency [17] 0.0418 µM | Potency [18] 0.0833 µM | Potency [19] 1.05 µM | Potency [20] 0.118 µM | Potency [8] 0.0833 µM | Potency [9] 0.0264 µM | Potency [10] 0.0372 µM

O=C(c1ccc(Nc2nccc(-c3cc4ccccc4s3)n2)cc1)N1CCC(N2CCCC2)CC1
active: Potency [1] 5.26 µM | Potency [2] 16.6 µM | Potency [11] 20.9 µM | Potency [4] 5.9 µM | Potency [5] 20.9 µM | Potency [6] 20.9 µM | Potency [12] 16.6 µM | Potency [13] 20.9 µM | Potency [14] 16.6 µM | Potency [7] 1.48 µM | Potency [16] 2.35 µM | Potency [17] 8.33 µM | Potency [18] 5.26 µM | Potency [19] 23.5 µM | Potency [8] 1.87 µM | Potency [9] 4.69 µM | Potency [10] 3.32 µM

O=c1[nH]c(=O)n(C2CCCO2)cc1F (configuration not stated)
inactive: Potency [1] | Potency [2] | Potency [4] | Potency [5] | Potency [12] | Potency [13] | Potency [14] | Potency [7] | Potency [18] | Potency [10]
active: Potency [17] 42.9 µM

CC(=O)c1c(C)c2cnc(Nc3ccc(N4CCNCC4)cn3)nc2n(C2CCCC2)c1=O
active: Potency [1] 14.8 µM | Potency [2] 18.7 µM | Potency [3] 18.7 µM | Potency [4] 20.9 µM | Potency [6] 20.9 µM | Potency [12] 14.8 µM | Potency [13] 5.9 µM | Potency [14] 18.7 µM | Potency [7] 23.5 µM | Potency [17] 11.8 µM | Potency [18] 18.7 µM | Potency [19] 16.6 µM | Potency [20] 20.9 µM | Potency [8] 14.8 µM | Potency [9] 14.8 µM | Potency [10] 18.7 µM

CN1CCC(CNc2ccc3ncc(-c4cccc(OC(F)(F)F)c4)n3n2)CC1
active: Potency [1] 9.35 µM | Potency [2] 18.7 µM | Potency [11] 18.7 µM | Potency [4] 7.43 µM | Potency [5] 20.9 µM | Potency [6] 7.43 µM | Potency [12] 20.9 µM | Potency [13] 26.4 µM | Potency [14] 18.7 µM | Potency [7] 7.43 µM | Potency [16] 4.69 µM | Potency [17] 14.8 µM | Potency [18] 6.62 µM | Potency [19] 23.5 µM | Potency [20] 9.35 µM | Potency [8] 5.9 µM | Potency [9] 5.9 µM | Potency [10] 7.43 µM

CC(C)[C@H](C(=O)Nc1ccc(C(=O)NO)cc1)c1ccccc1
active: Potency [1] 0.105 µM | Potency [2] 3.32 µM | Potency [3] 0.526 µM | Potency [4] 0.526 µM | Potency [5] 1.18 µM | Potency [6] 0.662 µM | Potency [12] 0.526 µM | Potency [13] 0.743 µM | Potency [14] 0.833 µM | Potency [15] 0.264 µM | Potency [16] 0.418 µM | Potency [17] 0.526 µM | Potency [18] 0.469 µM | Potency [19] 1.18 µM | Potency [20] 0.935 µM | Potency [8] 2.35 µM | Potency [10] 0.372 µM

COC(=O)[C@]12CCC(C)(C)C[C@@H]1[C@@H]1C(=O)C=C3[C@@]4(C)C=C(C#N)C(=O)C(C)(C)[C@@H]4CC[C@@]3(C)[C@]1(C)CC2
active: Potency [1] 0.0743 µM | Potency [2] 0.209 µM | Potency [11] 1.32 µM | Potency [4] 0.235 µM | Potency [5] 0.743 µM | Potency [6] 0.418 µM | Potency [12] 0.264 µM | Potency [13] 0.743 µM | Potency [14] 0.526 µM | Potency [7] 0.526 µM | Potency [15] 0.662 µM | Potency [17] 0.209 µM | Potency [18] 0.209 µM | Potency [19] 0.469 µM | Potency [20] 0.264 µM | Potency [8] 0.372 µM | Potency [9] 0.166 µM | Potency [10] 0.264 µM

CC[C@H](CO)Nc1nc(NCc2ccccc2)c2ncn(C(C)C)c2n1
active: Potency [1] 4.18 µM | Potency [2] 33.2 µM | Potency [4] 10.5 µM | Potency [6] 20.9 µM | Potency [12] 26.4 µM | Potency [13] 26.4 µM | Potency [15] 26.4 µM | Potency [16] 16.6 µM | Potency [18] 23.5 µM | Potency [20] 23.5 µM | Potency [8] 14.8 µM | Potency [9] 16.6 µM | Potency [10] 18.7 µM

COc1ccc(C=Cc2cc(OC)c(OC)c(OC)c2)cc1O
inactive: Potency [1] | Potency [11] | Potency [4] | Potency [5] | Potency [13] | Potency [7] | Potency [15] | Potency [16] | Potency [18] | viability [19] 34.9% | Potency [20] | Potency [8] | Potency [9] | Potency [10]

Reference: PubChem BioAssay (NCATS)
